The text below walks through data of PubChem BioAssay (NCI).

Molecules are shown by their SMILES. The panel holds about 83,000 compounds, 20% with a hit somewhere; the sample as a whole holds those more often.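 Percent growth is the endpoint: 0 to 100 indicates growth inhibition (40 means 60% inhibition), 0 means no net growth, and negative values indicate cell death.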 Calls of active or inactive are those of the source. The calls were made as follows: active = growth percent below 10; inactive = the rest.

For the assay, the system named is SK-MEL-28 melanoma. Briefly: NCI-60 one-dose screen, 48 h (100 = growth as untreated, 0 = no growth, -100 = all killed). The settings on record: 10 µM unless noted.
For `CN1CCN(CCCOc2cccc3nc(Nc4ccc(Cl)c(C(F)(F)F)c4)ccc23)CC1`, the growth was -45.2% (active).
In the case of `C#Cc1cccc(Nc2ncnc3cc(OC)c(OCCCCCCC(=O)NO)cc23)c1` it was -29.5% (active); in that of `Cc1ccc(-n2nc(C(C)(C)C)cc2NC(=O)NCc2cc(F)ccc2Oc2ccc3c(cnn3CCO)c2)cc1`, 0.876% (active); in that of `Cn1ccnc1C(=O)/C=C/c1ccc(CC(=O)Nc2ccc(Br)cc2)cc1`, 92.3% (inactive).
With `Cc1[nH]n(C(N)=S)c(=O)c1N=Nc1ccc(S(=O)(=O)Nc2ccncn2)cc1`, the growth is 98.9% (inactive).
As for `Cc1[nH]c(/C=C2\C(=O)Nc3ccc(F)cc32)c(C)c1C(=O)NC[C@H](O)CN1CCOCC1`, the figure is 17.7% (inactive); as for `Cn1ncc(Cl)c1-c1cc(C(=O)N[C@H](CN)Cc2cccc(F)c2)sc1Cl`, -72.7% (active); as for `Cn1cc(-c2ncnc3ccc(-c4cnc(Cl)c(NS(C)(=O)=O)c4)cc23)c2ccccc21`, 0.439% (active).
As for `O=[N+]([O-])c1cc(Br)cc2c1[nH]c1ccc(Br)cc12`, the figure is 89.8% (inactive); as for `COc1ccc2c(OCc3nnc4ccc(-c5ccccc5)nn34)ccnc2c1`, 111% [2.5 µM] (inactive); as for `CC(=O)O[C@]1(C)C[C@H](O)[C@]2(O)C=CO[C@H](O[C@@H]3O[C@H](CO)[C@@H](O)[C@H](O)[C@H]3O)[C@@H]21`, 112% (inactive).
With `COc1cc2cc(NCc3ccc(F)cc3)nc(C)c2cc1OC`, the growth was 35.4% (inactive).
In the case of `O=C(Nc1nc2cccc(-c3ccc(CN4CCS(=O)(=O)CC4)cc3)n2n1)C1CC1` it was 90.2% (inactive); in that of `N#Cc1c(-c2ccc(Cl)cc2)csc1NC(=O)Nc1cccc(C(F)(F)F)c1`, 14.3% (inactive); in that of `O=C(c1ccc(/C=C/c2n[nH]c3ccccc23)cc1)N1CCNCC1`, 46.2% (inactive).
As for `Cc1cnc(Nc2ccc(OCCN3CCCC3)cc2)nc1Nc1cccc(S(=O)(=O)NC(C)(C)C)c1`, the figure is -10.7% (active); as for `CO[C@H]1C[C@@H]2CC[C@@H](C)[C@@](O)(O2)C(=O)C(=O)N2CCCC[C@H]2C(=O)O[C@H]([C@H](C)C[C@@H]2CC[C@@H](OCCO)[C@H](OC)C2)CC(=O)[C@H](C)/C=C(\C)[C@@H](O)[C@H](OC)C(=O)[C@H](C)C[C@H](C)\C=C/C=C/C=C/1C`, 44% (inactive).
On to `COc1cc(F)c(F)c(Nc2ccc(I)cc2F)c1NS(=O)(=O)C1(C[C@H](O)CO)CC1`, for which the growth was 3.06% (active).
In the case of `Nc1ccc(S(=O)(=O)O)c2cc(S(=O)(=O)O)cc(O)c12` it was 97.1% (inactive); in that of `COc1cc2ncnc(Nc3ccc(F)c(Cl)c3)c2cc1NC(=O)/C=C/CN1CCCCC1`, -85.5% (active).
In the case of `COc1ccc(C(=O)N2c3ccccc3Sc3ccccc32)c(F)c1` it was 58.9% (inactive); in that of `O=S1(=O)OC(c2ccc(O)c(Cl)c2)(c2ccc(O)c(Cl)c2)c2ccccc21`, 114% (inactive); in that of `C[C@H](NC(=O)c1c(N)nn2cccnc12)c1cc2cccc(C#Cc3cnn(C)c3)c2c(=O)n1-c1ccccc1`, 45.5% (inactive).
In the case of `Cc1cc(O)cc(-c2c(-c3ccnc(-c4cccnc4)c3)cnn2C)c1` it was 60.8% (inactive); in that of `CN1CCN(CCOc2cc(OC3CCOCC3)c3c(Nc4c(Cl)ccc5c4OCO5)ncnc3c2)CC1`, 104% (inactive).
